# Data reported in PubChem BioAssay (EPA / NIEHS).
# Where “and” joins values, the source holds several entries; their conditions need not be identical. Identical values can stand only once. Inconclusive results are not listed. A structure can be active in one record and inactive in another. Calls of active or inactive are those of the source. The calls were made as follows, unless noted: active = hit-call score of the fitted dose curve at least 0.9, where 1 is the maximum; inactive = score below 0.9.
# Read-out: E-selectin (Homo sapiens) (UniProt P16581)
# Experiment: BSK_3C_Eselectin: BioMAP Diversity Plus: 3C Assay for Eselectin Biomarker Activity (AID 2283015);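 also: cell surface E-selectin protein quantified by ELISA 24 h after dosing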
# Conditions: primary human endothelial cells (HUVEC); actives raise or lower the signal
# In short: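 HUVEC, 3C stimulation; compound exposure 24 h; E-selectin by ELISA; gain- or loss-of-signal fitted bidirectionally vs DMSO baseline.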
# E-selectin (Homo sapiens), sequence (P16581 whole entry, looked up): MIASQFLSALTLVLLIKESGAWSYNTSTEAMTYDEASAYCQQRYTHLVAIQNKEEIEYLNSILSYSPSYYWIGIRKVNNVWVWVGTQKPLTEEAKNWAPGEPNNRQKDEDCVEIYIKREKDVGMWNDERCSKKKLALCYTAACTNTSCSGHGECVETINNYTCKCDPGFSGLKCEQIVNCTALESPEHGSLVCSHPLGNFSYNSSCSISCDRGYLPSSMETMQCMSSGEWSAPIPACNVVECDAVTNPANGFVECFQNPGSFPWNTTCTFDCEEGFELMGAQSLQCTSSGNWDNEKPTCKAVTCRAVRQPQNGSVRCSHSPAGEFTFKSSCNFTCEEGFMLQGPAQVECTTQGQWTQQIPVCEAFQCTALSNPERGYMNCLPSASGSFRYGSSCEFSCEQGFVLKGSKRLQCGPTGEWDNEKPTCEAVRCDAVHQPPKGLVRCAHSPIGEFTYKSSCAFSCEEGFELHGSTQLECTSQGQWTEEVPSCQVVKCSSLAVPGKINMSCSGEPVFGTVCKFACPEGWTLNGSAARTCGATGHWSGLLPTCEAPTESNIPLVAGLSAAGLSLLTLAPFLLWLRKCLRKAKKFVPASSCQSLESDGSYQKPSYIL
row,SMILES,outcome
1,O=C(Nc1ccc2c(O)c(N=Nc3ccc(N=Nc4ccc(S(=O)(=O)O)cc4)cc3)c(S(=O)(=O)O)cc2c1)c1ccccc1,inactive
2,O=C1OC[C@H](Cc2cccc(O)c2)[C@H]1Cc1cccc(O)c1,inactive
3,O=C1c2ccccc2C(=O)c2c(O)ccc(O)c21,inactive
4,CCOC(=O)C(C#N)=C(c1ccccc1)c1ccccc1,inactive
5,C1=CC2C3C=CC(C3)C2C1 (stereo not drawn),inactive

# Read-out: Interleukin-1 alpha (IL1a), IL1A (gene 3552)
# Experiment: BSK_BE3C_IL1a: BioMAP Diversity Plus: BE3C Assay for Interleukin-1 alpha (IL1a) Biomarker Activity (AID 2283016)
# Conditions: primary human bronchial epithelial cells; actives raise or lower the signal
# In short: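 BE3C primary human bronchial epithelium; cpd 24 h; IL-1a by ELISA; bidirectional fit vs DMSO; parallel SRB (0.1% SRB, 10% TCA fix, 560 nm) for cytotoxicity.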
row,SMILES,outcome
1,O=C(Nc1ccc2c(O)c(N=Nc3ccc(N=Nc4ccc(S(=O)(=O)O)cc4)cc3)c(S(=O)(=O)O)cc2c1)c1ccccc1,inactive
2,O=C1OC[C@H](Cc2cccc(O)c2)[C@H]1Cc1cccc(O)c1,inactive
3,O=C1c2ccccc2C(=O)c2c(O)ccc(O)c21,inactive
4,CCOC(=O)C(C#N)=C(c1ccccc1)c1ccccc1,inactive
5,C1=CC2C3C=CC(C3)C2C1 (stereo not drawn),inactive

# Read-out: Monocyte Chemoattractant Protein-1 (MCP1), CCL2 (gene 6347)
# Experiment: BSK_4H_MCP1: BioMAP Diversity Plus: 4H Assay for Monocyte Chemoattractant Protein-1 (MCP1) Biomarker Activity (AID 2283018)
# Conditions: primary human endothelial cells (HUVEC); actives raise or lower the signal
# In short: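 ELISA read-out of MCP-1 from human vascular endothelial primary cells taken at 24 hours after compound exposure. Activity was fitted in both directions relative to DMSO, which served as negative control.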
SMILES,outcome,AC50
O=C(Nc1ccc2c(O)c(N=Nc3ccc(N=Nc4ccc(S(=O)(=O)O)cc4)cc3)c(S(=O)(=O)O)cc2c1)c1ccccc1,inactive,
O=C1OC[C@H](Cc2cccc(O)c2)[C@H]1Cc1cccc(O)c1,inactive,
O=C1c2ccccc2C(=O)c2c(O)ccc(O)c21,inactive,
CCOC(=O)C(C#N)=C(c1ccccc1)c1ccccc1,inactive,1 µM (active)
C1=CC2C3C=CC(C3)C2C1 (stereo not drawn),inactive,

# Read-out: Human Leukocyte Antigen - DR isotype (HLADR), HLA-DRA (gene 3122)
# Experiment: BSK_3C_HLADR: BioMAP Diversity Plus: 3C Assay for Human Leukocyte Antigen - DR isotype (HLADR) Biomarker Activity (AID 2283019);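 as to outcome: ELISA of cell-surface HLA-DR on HUVEC 24 h after dosing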
# Conditions: primary human endothelial cells (HUVEC); actives raise or lower the signal
# In short: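 HUVEC, 3C stimulation, 24 h post-dose; HLA-DR by ELISA; bidirectional curve fit vs DMSO baseline; gain or loss of signal scored.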
SMILES,outcome,AC50
O=C(Nc1ccc2c(O)c(N=Nc3ccc(N=Nc4ccc(S(=O)(=O)O)cc4)cc3)c(S(=O)(=O)O)cc2c1)c1ccccc1,inactive,
O=C1OC[C@H](Cc2cccc(O)c2)[C@H]1Cc1cccc(O)c1,inactive,
O=C1c2ccccc2C(=O)c2c(O)ccc(O)c21,,8.08 µM (active)
CCOC(=O)C(C#N)=C(c1ccccc1)c1ccccc1,inactive,
C1=CC2C3C=CC(C3)C2C1 (stereo not drawn),inactive,

# Read-out: Interleukin-8 (IL8), CXCL8 (gene 3576)
# Experiment: BSK_3C_IL8: BioMAP Diversity Plus: 3C Assay for Interleukin-8 (IL8) Biomarker Activity (AID 2283020)
# Conditions: primary human endothelial cells (HUVEC); actives raise or lower the signal
# In short: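 ELISA read-out of IL-8 from human umbilical vein endothelium, measured 24 h after chemical dosing. Activity is expressed relative to DMSO negative control, with both increases and decreases fitted.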
SMILES,AC50,outcome
O=C(Nc1ccc2c(O)c(N=Nc3ccc(N=Nc4ccc(S(=O)(=O)O)cc4)cc3)c(S(=O)(=O)O)cc2c1)c1ccccc1,20 µM (active),inactive
O=C1OC[C@H](Cc2cccc(O)c2)[C@H]1Cc1cccc(O)c1,,inactive
O=C1c2ccccc2C(=O)c2c(O)ccc(O)c21,2.12 µM (active),
CCOC(=O)C(C#N)=C(c1ccccc1)c1ccccc1,,inactive
C1=CC2C3C=CC(C3)C2C1 (stereo not drawn),,inactive

# Read-out: Monokine induced gamma interferon (MIG), CXCL9 (gene 4283)
# Experiment: BSK_3C_MIG: BioMAP Diversity Plus: 3C Assay for Monokine induced gamma interferon (MIG) Biomarker Activity (AID 2283021)
# Conditions: primary human endothelial cells (HUVEC); actives raise or lower the signal
# In short: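 Read-out is ELISA detection of MIG on human umbilical vein endothelial cells, taken 24 h after dosing. Gain or loss of signal was scored relative to DMSO controls using bidirectional curve fitting.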
row,SMILES,outcome
1,O=C(Nc1ccc2c(O)c(N=Nc3ccc(N=Nc4ccc(S(=O)(=O)O)cc4)cc3)c(S(=O)(=O)O)cc2c1)c1ccccc1,inactive
2,O=C1OC[C@H](Cc2cccc(O)c2)[C@H]1Cc1cccc(O)c1,inactive
3,O=C1c2ccccc2C(=O)c2c(O)ccc(O)c21,inactive
4,CCOC(=O)C(C#N)=C(c1ccccc1)c1ccccc1,inactive
5,C1=CC2C3C=CC(C3)C2C1 (stereo not drawn),inactive

# Molecular target: human Vitamin D Receptor (VDR), VDR (gene 7421) (UniProt P11473)
# Sequence (P11473 whole entry, looked up): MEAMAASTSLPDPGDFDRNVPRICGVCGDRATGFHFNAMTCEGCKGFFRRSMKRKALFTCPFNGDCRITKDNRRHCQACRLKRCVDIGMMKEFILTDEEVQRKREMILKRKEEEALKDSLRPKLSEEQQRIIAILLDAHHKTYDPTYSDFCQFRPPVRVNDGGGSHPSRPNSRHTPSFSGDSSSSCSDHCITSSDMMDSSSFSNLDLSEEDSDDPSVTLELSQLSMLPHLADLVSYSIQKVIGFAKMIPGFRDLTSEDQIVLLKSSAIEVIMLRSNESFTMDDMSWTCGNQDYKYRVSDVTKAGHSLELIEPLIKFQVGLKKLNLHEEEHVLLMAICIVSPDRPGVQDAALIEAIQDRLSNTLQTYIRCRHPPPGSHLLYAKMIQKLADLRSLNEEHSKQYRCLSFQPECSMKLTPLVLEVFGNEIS
# Experiment: ATG_VDR_TRANS: Attagene TRANS-FACTORIAL HepG2 Assay for human Vitamin D Receptor (VDR) (AID 2283022; active = hit-call score of the fitted dose curve at least 0.9, where 1 is the maximum)
# Conditions: not given
# In short: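 RT-PCR/capillary electrophoresis read-out of reporter mRNA induction in transiently transfected HepG2; 24 h dosing; chimeric NR-Gal4 (TRANS format); gain-of-signal fit against DMSO baseline.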
row,SMILES,outcome
1,O=C(Nc1ccc2c(O)c(N=Nc3ccc(N=Nc4ccc(S(=O)(=O)O)cc4)cc3)c(S(=O)(=O)O)cc2c1)c1ccccc1,inactive
2,O=C1OC[C@H](Cc2cccc(O)c2)[C@H]1Cc1cccc(O)c1,inactive
3,C1=CC2C3C=CC(C3)C2C1 (stereo not drawn),inactive

# Read-out: not listed separately
# Experiment: BSK_3C_SRB: Viability Assessment in the BioMAP Diversity Plus: 3C Assay (AID 2283023);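 also: fitted both ways against DMSO so a hit may be signal rise or drop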
# Conditions: primary human endothelial cells (HUVEC)
# In short: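 HUVEC, 24 h post-dose; 10% TCA fix, 0.1% SRB stain, A560 nm. Bidirectional curve fit vs DMSO negative control.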
SMILES,outcome,AC50
O=C(Nc1ccc2c(O)c(N=Nc3ccc(N=Nc4ccc(S(=O)(=O)O)cc4)cc3)c(S(=O)(=O)O)cc2c1)c1ccccc1,inactive,
O=C1OC[C@H](Cc2cccc(O)c2)[C@H]1Cc1cccc(O)c1,inactive,
O=C1c2ccccc2C(=O)c2c(O)ccc(O)c21,inactive,
CCOC(=O)C(C#N)=C(c1ccccc1)c1ccccc1,,25.6 µM (active) and 20 µM (active)
C1=CC2C3C=CC(C3)C2C1 (stereo not drawn),inactive,

# Read-out: Matrix Metallopeptidase 1 (MMP1), MMP1 (gene 4312)
# Experiment: BSK_BE3C_MMP1: BioMAP Diversity Plus: BE3C Assay for Matrix Metallopeptidase 1 (MMP1) Biomarker Activity (AID 2283024)
# Conditions: primary human bronchial epithelial cells; actives raise or lower the signal
# In short: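 Human bronchial epithelial cells (BE3C system) exposed to compound for 24 h; MMP1 then quantified by ELISA. Activity was fitted in both directions relative to DMSO.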
SMILES,AC50,outcome
O=C(Nc1ccc2c(O)c(N=Nc3ccc(N=Nc4ccc(S(=O)(=O)O)cc4)cc3)c(S(=O)(=O)O)cc2c1)c1ccccc1,16 µM (active) and 10.4 µM (active),
O=C1OC[C@H](Cc2cccc(O)c2)[C@H]1Cc1cccc(O)c1,,inactive
O=C1c2ccccc2C(=O)c2c(O)ccc(O)c21,,inactive
CCOC(=O)C(C#N)=C(c1ccccc1)c1ccccc1,25.2 µM (active) and 31.1 µM (active),
C1=CC2C3C=CC(C3)C2C1 (stereo not drawn),,inactive

# Read-out: not listed separately
# Experiment: BSK_3C_Vis: BioMAP Diversity Plus: 3C Assay for Morphology Visualization (AID 2283025);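 also: fitted both ways so gain or loss versus DMSO counts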;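 as to AC50: light microscopy image of cell morphology used as background control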
# Conditions: primary human endothelial cells (HUVEC)
# In short: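 Chemicals were added to primary human umbilical vein endothelium, cells were incubated 24 h, and morphology was then visualized by light microscopy. Gain or loss of signal was fitted bidirectionally relative to DMSO.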
SMILES,outcome,AC50
O=C1OC[C@H](Cc2cccc(O)c2)[C@H]1Cc1cccc(O)c1,inactive,
O=C1c2ccccc2C(=O)c2c(O)ccc(O)c21,,13.6 µM (active)
C1=CC2C3C=CC(C3)C2C1 (stereo not drawn),inactive,

# Read-out: Pselectin, SELP (gene 6403)
# Experiment: BSK_4H_Pselectin: BioMAP Diversity Plus: 4H Assay for Pselectin Biomarker Activity (AID 2283026)
# Conditions: primary human endothelial cells (HUVEC); actives raise or lower the signal
# In short: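 ELISA read-out of P-selectin on human umbilical vein endothelium after 24 h of dosing. Values derive from bidirectional fitting relative to DMSO. Parallel SRB protein staining flagged overt cytotoxicity.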
row,SMILES,outcome
1,O=C(Nc1ccc2c(O)c(N=Nc3ccc(N=Nc4ccc(S(=O)(=O)O)cc4)cc3)c(S(=O)(=O)O)cc2c1)c1ccccc1,inactive
2,O=C1OC[C@H](Cc2cccc(O)c2)[C@H]1Cc1cccc(O)c1,inactive
3,O=C1c2ccccc2C(=O)c2c(O)ccc(O)c21,inactive
4,CCOC(=O)C(C#N)=C(c1ccccc1)c1ccccc1,inactive
5,C1=CC2C3C=CC(C3)C2C1 (stereo not drawn),inactive

# Read-out: not listed separately
# Experiment: BSK_BE3C_SRB: Viability Assessment in the BioMAP Diversity Plus: BE3C Assay (AID 2283028)
# Conditions: primary human bronchial epithelial cells
# In short: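 Primary human bronchial epithelium; chemical dosing, 24 h; 10% TCA fix, 0.1% SRB stain, A560; bidirectional fit vs DMSO baseline.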
row,SMILES,outcome
1,O=C(Nc1ccc2c(O)c(N=Nc3ccc(N=Nc4ccc(S(=O)(=O)O)cc4)cc3)c(S(=O)(=O)O)cc2c1)c1ccccc1,inactive
2,O=C1OC[C@H](Cc2cccc(O)c2)[C@H]1Cc1cccc(O)c1,inactive
3,O=C1c2ccccc2C(=O)c2c(O)ccc(O)c21,inactive
4,CCOC(=O)C(C#N)=C(c1ccccc1)c1ccccc1,inactive
5,C1=CC2C3C=CC(C3)C2C1 (stereo not drawn),inactive
